Assay results taken from PubChem BioAssay (NCATS).
Results filed as inconclusive are left out. Calls of active or inactive are those of the source. Calls follow the shape of the dose curve; as a rule, active = well fitted inhibition curve with a large enough effect; inconclusive = small, poorly fitted or top-dose-only effect; inactive = flat fitted curve, though single readings scatter.

Columns and labels:
CRL-7250 = normal cell line; test: Cytotoxic Profiling of Annotated Libraries Using Quantitative High-Throughput Screening (AID 1296008); conditions: Five cell lines viability, CellTiter-Glo ATP luminescence, 48-72 h; max response: active compounds read low; as to max response: % is scaled to controls: 0 for no effect and ±100 for the full control effect
How it was run: (§1)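 Compounds were pin-transferred onto cells and incubated 48 or 72 hr at 37 degree Celsius, 95% humidity. CellTiter-Glo was added, plates sat 10 min at room temperature, then ATP-coupled luminescence was imaged as the viability read-out.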

HaCat [1] = test: as above; conditions: Five cell lines viability, CellTiter-Glo ATP luminescence, 48-72 h; max response: active compounds read low
How it was run: as §1

KB-3-1 = test: as above; conditions: Five cell lines viability, CellTiter-Glo ATP luminescence, 48-72 h; max response: active compounds read low
How it was run: as §1

NIH3T3 = test: as above; conditions: Five cell lines viability, CellTiter-Glo ATP luminescence, 48-72 h; max response: active compounds read low
How it was run: as §1

HACAT [2] = test: qHTS assay to identify novel small-molecules to repurpose for Merkel cell carcinoma treatment (AID 1296009); conditions: MCC and control cell lines, CellTiter-Glo viability, 72 h; at 44.8 µM (top of the series) unless noted
How it was run: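 Cells exposed to NPC (8-point) and MIPE (11-point) compound dilutions for 72 hr at 37 degree celsius; viability read by CellTiter-Glo luminescence, normalized to no-cell and DMSO in-plate controls.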

Measured: max response
Also: nearly all actives have a fitted effect of over 60% in size.

Fc1ccc(CN2CCC(Nc3ccc(C(F)(F)F)nn3)CC2)cc1F
inactive: CRL-7250 -3.28% | HaCat [1] | KB-3-1 -12.1% | NIH3T3 -5.8% | HACAT [2]

CC(=O)C=C=C1C(C)(C)CC(O)CC1(C)O[C@@H]1O[C@H](CO[C@H]2OC[C@](O)(CO)[C@H]2O)[C@@H](O)[C@H](O)[C@H]1O (stereo not given in full)
inactive: CRL-7250 -2.66% | HaCat [1] | KB-3-1 | NIH3T3 1.53% | HACAT [2] inactive [at 17.4 µM]

CC1(C)Oc2ncnc(N)c2N=C1c1ccc(C23CCC(CC(=O)O)(CC2)CC3)cc1
inactive: CRL-7250 1.74% | HaCat [1] | KB-3-1 -2.56% | NIH3T3 -15.7% | HACAT [2]

CCCn1cc2c(nc(NC(=O)Nc3ccc(OC)cc3)n3nc(-c4ccco4)nc23)n1
inactive: CRL-7250 4.71% | HaCat [1] | KB-3-1 9% | NIH3T3 | HACAT [2]

C=C1CC2OC(=O)C(=C)C2C(O)/C=C(\C)CCC1O (stereo not given)
inactive: CRL-7250 -0.668% | HaCat [1] | KB-3-1 5.02% | NIH3T3 -10.3% | HACAT [2]

C[C@@H](NC(=O)C(=O)c1c[nH]c2ccc([N+](=O)[O-])cc12)c1ccccc1
inactive: CRL-7250 | HaCat [1] | KB-3-1 -11% | NIH3T3 3.7% | HACAT [2]

C=C(C)[C@@H]1CC[C@]2(C(=O)O)CC[C@]3(C(=O)O)[C@H](CCC4[C@@]5(C)CCC(=O)C(C)(C)C5CC[C@]43C)C12 (stereo not given in full)
inactive: CRL-7250 -13.3% | HaCat [1] | KB-3-1 4.42% | NIH3T3 -2.4% | HACAT [2] inactive [at 17.4 µM]

C/C=C(\C)C(=O)OC1C=C(C)CC(OC(=O)c2ccc(O)cc2)C2C1(C)CCC2(O)C(C)C (stereo not given)
inactive: CRL-7250 1.09% | HaCat [1] | KB-3-1 5.76% | NIH3T3 | HACAT [2] inactive [at 17.4 µM]

CC(=O)O[C@@H]1CC[C@@]2(C)C(CC[C@]3(C)C2[C@H](O)C=C2[C@H]4[C@@H](C)[C@H](C)CC[C@]4(C)CC[C@]23C)[C@@]1(C)C(=O)O (stereo not given in full)
inactive: CRL-7250 -13.3% | HaCat [1] | KB-3-1 | NIH3T3 | HACAT [2] inactive [at 17.4 µM]

CCN(Cc1ccccc1)C(=O)Cn1c(=O)n(C)c2cnc(-c3ccccc3)nc21
inactive: CRL-7250 -1.74% | HaCat [1] | KB-3-1 | NIH3T3 | HACAT [2]

COc1cc2nc(N3CCN(C(=O)COc4c(OC)cccc4C(C)C)CC3)nc(N)c2cc1OC
inactive: CRL-7250 1.78% | HaCat [1] | KB-3-1 8.96% | NIH3T3 | HACAT [2]

CC1=CC2/C=C(\C)CCC(O)C/C=C/C(=O)OC23C(=O)NC(CC(C)C)C3C1C (stereo not given)
inactive: CRL-7250 -1.17% | HaCat [1] | KB-3-1 | NIH3T3 | HACAT [2] inactive [at 17.4 µM]

NC(=O)c1cccc2[nH]c(-c3ccc(C4CCCN4)cc3F)nc12 (stereo not given)
inactive: all assays above

C/C=C(\C)C(=O)OC1C[C@@]2(COC(C)=O)O[C@H]2/C=C\[C@@]2(C)O[C@@H]2[C@H]2OC(=O)C(COC(C)=O)=C12 (stereo not given in full)
inactive: CRL-7250 -2.2% | HaCat [1] | KB-3-1 7.77% | NIH3T3 3.22% | HACAT [2] inactive [at 17.4 µM]

C=C1CC[C@@H]2[C@](C)(CO)[C@H](O)CC[C@@]2(C)[C@@H]1CC(O)C1=CCOC1=O (stereo not given in full)
inactive: CRL-7250 -6.08% | HaCat [1] | KB-3-1 | NIH3T3 | HACAT [2]

C=C1C(OC2OC(CO)C(O)C(O)C2O)CC2C(C)(C)C(O)CCC2(C)C1CC/C(C)=C\COC(=O)CC(=O)O (stereo not given)
inactive: CRL-7250 -0.672% | HaCat [1] | KB-3-1 | NIH3T3 3.9% | HACAT [2] inactive [at 17.4 µM]

Cc1cc(C)c(-n2cc(C)c3c(Cl)nc(C)nc32)c(C)c1
inactive: CRL-7250 -11.1% | HaCat [1] | KB-3-1 -3.82% | NIH3T3 -6% | HACAT [2]

COc1cc(O)cc(/C=C/c2cccc(O)c2)c1
inactive: CRL-7250 0.366% | HaCat [1] | KB-3-1 | NIH3T3 -7.28% | HACAT [2]

C=C1CCC[C@]2(C)CC/C(=C(/CO)C(=O)OC)C[C@@H]12
inactive: CRL-7250 -7.08% | HaCat [1] | KB-3-1 -2.83% | NIH3T3 2.53% | HACAT [2]
